Measured values: PubChem BioAssay (EPA / NIEHS)
Records with an inconclusive call do not appear. Activity calls are given as the source filed them. The calls were made as follows, unless noted: active = hit-call score of the fitted dose curve at least 0.9, where 1 is the maximum; inactive = score below 0.9.

Experiments:
[1] = target: Estrogen-related receptor gamma (Homo sapiens) (UniProt P62508); assay: ATG_ERRg_TRANS: Attagene TRANS-FACTORIAL HepG2 Assay for human Estrogen-Related Receptor gamma (ERRg) (AID 2282977; active = hit-call score of the fitted dose curve at least 0.9, where 1 is the maximum;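 also: hits increase reporter signal over DMSO so potencies reflect activators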); conditions: HepG2 Attagene TRANS reporter, ERRg transactivation
How it was run: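 Exogenous NR-Gal4 chimera activity was assessed in HepG2 cells bearing transfected GAL4-UAS reporters. After 24 h dosing, total RNA underwent RT-PCR, fluorescent primer extension and HpaI digestion before capillary electrophoresis, with gain of signal scored against DMSO.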

[2] = target: Glucocorticoid receptor (Homo sapiens) (UniProt P04150); assay: ATG_GR_TRANS: Attagene TRANS-FACTORIAL HepG2 Assay for human Glucocorticoid Receptor (GR) (AID 2282978; active = hit-call score of the fitted dose curve at least 0.9, where 1 is the maximum;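 also: activators score as hits since higher reporter transcript over DMSO is fitted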); conditions: HepG2 Attagene TRANS GR reporter, mRNA transcription
How it was run: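 HepG2 cells transiently transfected with multiplexed reporter units in which chimeric NR-GAL4 proteins drive GAL4-UAS reporters; 24 h compound exposure. Reporter mRNA measured by RT-PCR, 6-FAM labelling, HpaI digestion and capillary electrophoresis; gain-of-signal fitted versus DMSO.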

[3] = target: Bile acid receptor (Homo sapiens) (UniProt Q96RI1); assay: ATG_FXR_TRANS: Attagene TRANS-FACTORIAL HepG2 Assay for Farnesoid X Receptor (FXR) (AID 2282979; active = hit-call score of the fitted dose curve at least 0.9, where 1 is the maximum;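 also: hits raise reporter mRNA above DMSO so AC50 marks FXR activation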); conditions: HepG2 Attagene TRANS FXR-GAL4 reporter transcription
How it was run: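 Reporter transcripts from transfected HepG2 cells were measured 24 h after dosing, using RT-PCR with capillary electrophoresis of 6-FAM-labelled fragments. The read-out reflects activity of exogenous FXR-Gal4 chimera on GAL4-UAS units, with induction relative to DMSO.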

[4] = target: Oxysterols receptor LXR-beta (Homo sapiens) (UniProt P55055); assay: ATG_LXRb_TRANS: Attagene TRANS-FACTORIAL HepG2 Assay for human Liver X Receptor beta (LXRb) (AID 2282981; active = hit-call score of the fitted dose curve at least 0.9, where 1 is the maximum); conditions: HepG2 Attagene TRANS GAL4-LXRb reporter, mRNA
How it was run: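 After 24 h of chemical treatment, transfected HepG2 cells yield total RNA; reporter cDNA is PCR-amplified, FAM-labelled, HpaI-cut and run on capillary electrophoresis. Signal reflects chimeric LXRb-Gal4 activity on GAL4-UAS reporters.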

[5] = ATG_M_32_TRANS: Attagene TRANS-FACTORIAL HepG2 Assay for M32 Transcription Factor (Internal Marker) (AID 2282984; active = hit-call score of the fitted dose curve at least 0.9, where 1 is the maximum;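 also: transcript level of a background control reporter unit measured by RT-PCR and capillary electrophoresis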); conditions: HepG2 Attagene TRANS M32 internal marker reporter
How it was run: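 Cell-based TRANS-format assay in HepG2: exogenous chimeric GAL4 reporter units transiently expressed, compounds applied 24 h. Reporter mRNA detected by RT-PCR plus capillary electrophoresis; this readout is an internal background marker.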

[6] = target: Nuclear receptor subfamily 4 group A member 2 (Homo sapiens) (UniProt P43354); assay: ATG_NURR1_TRANS: Attagene TRANS-FACTORIAL HepG2 Assay for human Nuclear Receptor Related Protein 1 (NURR1) (AID 2282985; active = hit-call score of the fitted dose curve at least 0.9, where 1 is the maximum); conditions: HepG2 Attagene TRANS reporter, mRNA readout
How it was run: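 Measures transcriptional activation by an exogenous NR-Gal4 chimera in transfected HepG2 liver cells. After 24 h, reporter RNA is reverse-transcribed, amplified and resolved by capillary electrophoresis; DMSO defines baseline.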

[7] = target: Transcriptional activator Myb (Homo sapiens) (UniProt P10242); assay: ATG_Myb_CIS: Attagene CIS-FACTORIAL HepG2 Assay for human Myeloblastosis (Myb) Proto-Oncogene Transcription Factor (AID 2282986); conditions: HepG2 Attagene CIS-FACTORIAL Myb reporter transcription; actives raise or lower the signal
How it was run: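 HepG2 cells were transiently transfected with cis-regulated multiple reporter transcription units reflecting endogenous Myb activity, then exposed to compound for 24 hours. Reporter mRNA was measured by RT-PCR with capillary electrophoresis; bidirectional fitting versus DMSO baseline.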

[8] = target: Nuclear respiratory factor 1 (Homo sapiens) (UniProt Q16656); assay: ATG_NRF1_CIS: Attagene CIS-FACTORIAL HepG2 Assay for human Nuclear Respiratory Factor 1 (NRF1) Orphan Gene (AID 2282987); conditions: HepG2 NRF1 cis-element reporter, Attagene multiplex; actives raise or lower the signal
How it was run: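 HepG2 cells transiently transfected with multiple reporter transcription units under cis-regulatory promoter control, so endogenous transcription-factor activity is read. After 24 h compound exposure, reporter mRNA quantified by RT-PCR, fluorescent labelling, HpaI digestion and capillary electrophoresis; bidirectional fitting versus DMSO.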

[9] = ATG_NFI_CIS: Attagene CIS-FACTORIAL HepG2 Assay for human Nuclear Factor I (NFI) (AID 2282989); conditions: HepG2 cis-regulatory reporter, NFI response element transcription; actives raise or lower the signal
How it was run: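 Multiplexed cis-reporter system in human HepG2 cells reports native TF activity as reporter mRNA induction 24 h post-dose. Fragments labelled with 6-FAM, HpaI-digested and resolved by capillary electrophoresis; activity fitted both directions versus DMSO.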

[10] = target: Myc proto-oncogene protein (Homo sapiens) (UniProt P01106); assay: ATG_Myc_CIS: Attagene CIS-FACTORIAL HepG2 Assay for human Myelocytomatosis (Myc) Proto-Oncogene Transcription Factor (AID 2282990); conditions: HepG2, Attagene cis-reporter transcription factor activity; actives raise or lower the signal
How it was run: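 After 24 h chemical treatment of HepG2 cells carrying multiplexed cis-regulated reporter constructs, reporter transcripts quantified by RT-PCR and capillary electrophoresis of fluorescent fragments. Gain or loss fitted against DMSO baseline.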

[11] = ATG_NF_kB_CIS: Attagene CIS-FACTORIAL HepG2 Assay for human Nuclear Factor Kappa B (NF-kB) (AID 2282991); conditions: HepG2 Attagene cis-factorial NF-kB reporter mRNA; actives raise or lower the signal
How it was run: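 HepG2 cells transiently transfected with multiplexed cis-element reporter units measuring endogenous transcription factor activity; reporter mRNA read 24 h after dosing by RT-PCR, fluorescent labelling, HpaI digestion and capillary electrophoresis. Bidirectional fit against DMSO baseline.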

[12] = ATG_NRF2_ARE_CIS: Attagene CIS-FACTORIAL HepG2 Assay for human Nuclear Factor Erythroid 2 Related Factor 2 (NFR2) response to Antioxidant Response Elements (ARE) (AID 2282992); conditions: HepG2 Attagene ARE/NRF2 reporter, transcription factor activity; actives raise or lower the signal;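 as to AC50: reporter mRNA level measured by RT-PCR and capillary electrophoresis fluorescence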
How it was run: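 Endogenous transcription factor activity in human liver HepG2 cells is tracked via a cis-element-driven reporter within a multiplexed set. mRNA induction is read by RT-PCR and capillary electrophoresis after 24 h, with DMSO as baseline.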

[13] = target: Cellular tumor antigen p53 (Homo sapiens) (UniProt P04637); assay: ATG_p53_CIS: Attagene CIS-FACTORIAL HepG2 Assay for human p53 Transcription Factor (AID 2282994); conditions: HepG2 p53 cis-element reporter, Attagene mRNA; actives raise or lower the signal
How it was run: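 Steps: transfect HepG2 with multiplexed cis reporter constructs; dose chemicals 24 h; extract RNA, reverse-transcribe, PCR-amplify reporter sequences; FAM-label, HpaI-digest, resolve fragments by CE. Activity fitted both directions relative to DMSO.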

[14] = target: Oxysterols receptor LXR-alpha (Homo sapiens) (UniProt Q13133); assay: ATG_LXRa_TRANS: Attagene TRANS-FACTORIAL HepG2 Assay for human Liver X Receptor alpha (LXRa) (AID 2282980; active = hit-call score of the fitted dose curve at least 0.9, where 1 is the maximum); conditions: HepG2 Attagene TRANS reporter, LXRa transactivation
How it was run: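 Chemical-induced reporter mRNA measured by RT-PCR with fluorescent labelling and capillary electrophoresis after 24 h dosing of transiently transfected HepG2 cells expressing exogenous NR-Gal4 chimeras; increases scored against DMSO baseline.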

[15] = target: Hepatocyte nuclear factor 4-alpha (Homo sapiens) (UniProt P41235); assay: ATG_HNF4a_TRANS: Attagene TRANS-FACTORIAL HepG2 Assay for human Hepatocyte Nuclear Factor 4 alpha (HNF4a) (AID 2282982; active = hit-call score of the fitted dose curve at least 0.9, where 1 is the maximum); conditions: HepG2 HNF4a transactivation reporter, mRNA readout
How it was run: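 Multiplexed reporter assay: transfected HepG2, 24 h exposure, total RNA → oligo(dT) RT → PCR → 6-FAM extension → HpaI digest → CE fluorescence. DMSO = negative control.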

[16] = ATG_M_06_TRANS: Attagene TRANS-FACTORIAL HepG2 Assay for M06 Transcription Factor (Internal Marker) (AID 2282983; active = hit-call score of the fitted dose curve at least 0.9, where 1 is the maximum;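 also: reporter transcript level by RT-PCR then capillary electrophoresis fluorescence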); conditions: HepG2 Attagene TRANS M06 internal marker reporter
How it was run: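 Background-control reporter readout: after 24 h chemical exposure of transiently transfected HepG2 (GAL4-UAS reporter units), mRNA quantified by RT-PCR with fluorescent labeling and capillary electrophoresis. Gain-of-signal fitting against DMSO baseline.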

[17] = BSK_3C_TissueFactor: BioMAP Diversity Plus: 3C Assay for Tissue Factor Biomarker Activity (AID 2282997); conditions: BioMAP 3C HUVEC, tissue factor biomarker readout; actives raise or lower the signal
How it was run: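 Tissue factor on primary human umbilical vein endothelium was read by ELISA 24 h after dosing, gain or loss relative to DMSO. Cytotoxicity ran alongside via SRB (0.1%, TCA-fixed, 560 nm).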

[18] = BSK_3C_uPAR: BioMAP Diversity Plus: 3C Assay for Urokinase-type plasminogen activator receptor (uPAR) Biomarker Activity (AID 2282998); conditions: BioMAP 3C HUVEC, uPAR biomarker ELISA; actives raise or lower the signal
How it was run: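 Values derive from bidirectional curve fitting relative to DMSO, which served as baseline of activity. uPAR was measured by ELISA in human umbilical vein endothelial primary cultures 24 h after compound addition.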

[19] = BSK_3C_VCAM1: BioMAP Diversity Plus: 3C Assay for Vascular cell adhesion molecule 1 (VCAM1) Biomarker Activity (AID 2282999); conditions: BioMAP 3C HUVEC, VCAM1 ELISA, cytokine-stimulated; actives raise or lower the signal
How it was run: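 Activity fitted in both directions relative to DMSO, with ELISA measurement of the surface marker on primary HUVEC (3C) at 24 h post-treatment; parallel SRB staining (0.1% SRB, TCA-fixed, 560 nm) flagged overt cytotoxicity.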

[20] = ATG_Oct_MLP_CIS: Attagene CIS-FACTORIAL HepG2 Assay for human Octamer-Binding Transcription Factor (Oct) (AID 2282993); conditions: HepG2 Attagene cis-factorial Oct reporter, mRNA; actives raise or lower the signal
How it was run: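 After 24 h compound exposure, transfected HepG2 cells were lysed for total RNA; reporter-specific cDNA was PCR-amplified, fluorescently labelled and sized by capillary electrophoresis. Bidirectional curve fitting used DMSO as baseline.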

Measured: AC50

Bile acid receptor (Homo sapiens), sequence (Q96RI1 whole entry, looked up, the tested form may be a part): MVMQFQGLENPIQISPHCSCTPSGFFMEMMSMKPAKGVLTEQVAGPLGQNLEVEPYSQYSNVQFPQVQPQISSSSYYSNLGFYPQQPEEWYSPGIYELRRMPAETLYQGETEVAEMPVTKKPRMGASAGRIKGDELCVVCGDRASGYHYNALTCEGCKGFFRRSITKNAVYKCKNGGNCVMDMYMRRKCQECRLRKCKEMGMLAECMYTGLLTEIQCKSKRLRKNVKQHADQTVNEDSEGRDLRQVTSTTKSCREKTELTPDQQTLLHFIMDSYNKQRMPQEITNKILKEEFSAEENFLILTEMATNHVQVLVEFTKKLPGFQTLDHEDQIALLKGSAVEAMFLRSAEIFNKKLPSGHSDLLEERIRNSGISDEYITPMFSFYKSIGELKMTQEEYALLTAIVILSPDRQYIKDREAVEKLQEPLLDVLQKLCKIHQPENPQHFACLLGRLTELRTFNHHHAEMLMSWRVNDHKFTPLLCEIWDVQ
Myc proto-oncogene protein (Homo sapiens), sequence (P01106 whole entry, looked up, the tested form may be a part): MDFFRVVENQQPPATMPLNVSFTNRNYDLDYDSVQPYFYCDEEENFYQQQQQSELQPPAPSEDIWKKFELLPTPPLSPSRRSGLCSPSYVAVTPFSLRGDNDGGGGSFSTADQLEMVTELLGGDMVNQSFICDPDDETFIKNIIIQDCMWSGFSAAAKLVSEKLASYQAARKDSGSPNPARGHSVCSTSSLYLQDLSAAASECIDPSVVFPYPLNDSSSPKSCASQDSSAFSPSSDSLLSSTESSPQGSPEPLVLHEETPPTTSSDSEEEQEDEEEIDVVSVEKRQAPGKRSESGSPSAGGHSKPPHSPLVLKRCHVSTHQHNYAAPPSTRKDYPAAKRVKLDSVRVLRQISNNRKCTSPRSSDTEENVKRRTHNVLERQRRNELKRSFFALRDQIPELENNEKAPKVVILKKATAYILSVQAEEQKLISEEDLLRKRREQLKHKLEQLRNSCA
Cellular tumor antigen p53 (Homo sapiens), sequence (P04637 whole entry, looked up, the tested form may be a part): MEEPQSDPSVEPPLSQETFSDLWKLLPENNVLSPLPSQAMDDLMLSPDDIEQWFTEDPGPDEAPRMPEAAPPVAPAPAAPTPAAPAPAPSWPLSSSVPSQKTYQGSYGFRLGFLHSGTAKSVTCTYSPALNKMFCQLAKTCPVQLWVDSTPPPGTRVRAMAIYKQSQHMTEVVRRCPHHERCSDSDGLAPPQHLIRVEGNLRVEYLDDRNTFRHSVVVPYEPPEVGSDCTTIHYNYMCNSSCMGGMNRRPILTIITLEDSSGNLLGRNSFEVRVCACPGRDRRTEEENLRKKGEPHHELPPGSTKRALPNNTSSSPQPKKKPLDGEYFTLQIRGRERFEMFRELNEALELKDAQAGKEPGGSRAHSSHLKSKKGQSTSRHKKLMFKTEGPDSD
Glucocorticoid receptor (Homo sapiens), sequence (P04150 whole entry, looked up, the tested form may be a part): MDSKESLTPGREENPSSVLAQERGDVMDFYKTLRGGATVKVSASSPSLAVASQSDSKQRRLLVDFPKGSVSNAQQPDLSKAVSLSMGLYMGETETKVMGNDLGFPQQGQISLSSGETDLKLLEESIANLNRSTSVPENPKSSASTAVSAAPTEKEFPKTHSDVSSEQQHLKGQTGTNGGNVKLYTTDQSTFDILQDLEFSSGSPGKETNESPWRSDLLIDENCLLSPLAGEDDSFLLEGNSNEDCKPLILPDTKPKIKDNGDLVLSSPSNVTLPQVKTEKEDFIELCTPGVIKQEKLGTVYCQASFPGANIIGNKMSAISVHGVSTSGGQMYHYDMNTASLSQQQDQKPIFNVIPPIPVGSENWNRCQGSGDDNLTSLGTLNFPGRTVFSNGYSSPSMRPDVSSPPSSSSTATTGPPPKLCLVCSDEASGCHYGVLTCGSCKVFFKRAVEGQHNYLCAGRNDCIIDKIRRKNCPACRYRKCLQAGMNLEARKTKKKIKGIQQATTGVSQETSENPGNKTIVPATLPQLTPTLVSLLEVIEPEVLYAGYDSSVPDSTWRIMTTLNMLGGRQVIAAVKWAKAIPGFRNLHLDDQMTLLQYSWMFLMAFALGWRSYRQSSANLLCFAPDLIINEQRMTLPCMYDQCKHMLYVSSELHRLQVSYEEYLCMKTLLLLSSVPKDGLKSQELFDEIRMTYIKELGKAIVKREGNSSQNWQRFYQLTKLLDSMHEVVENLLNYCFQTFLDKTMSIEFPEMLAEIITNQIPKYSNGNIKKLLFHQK
Nuclear respiratory factor 1 (Homo sapiens), sequence (Q16656 whole entry, looked up): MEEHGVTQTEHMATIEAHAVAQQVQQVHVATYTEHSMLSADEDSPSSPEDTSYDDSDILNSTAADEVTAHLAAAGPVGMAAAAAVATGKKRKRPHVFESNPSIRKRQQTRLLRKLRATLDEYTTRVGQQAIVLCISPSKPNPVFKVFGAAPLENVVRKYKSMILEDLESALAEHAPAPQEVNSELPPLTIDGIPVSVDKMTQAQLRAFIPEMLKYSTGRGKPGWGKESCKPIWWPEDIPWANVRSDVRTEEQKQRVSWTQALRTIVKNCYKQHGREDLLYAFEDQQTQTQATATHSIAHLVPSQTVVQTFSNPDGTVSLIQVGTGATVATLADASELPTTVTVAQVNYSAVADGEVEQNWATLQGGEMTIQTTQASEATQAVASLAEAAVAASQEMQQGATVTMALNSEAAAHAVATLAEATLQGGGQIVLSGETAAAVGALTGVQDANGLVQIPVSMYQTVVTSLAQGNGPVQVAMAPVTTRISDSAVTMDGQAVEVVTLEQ
Hepatocyte nuclear factor 4-alpha (Homo sapiens), sequence (P41235 whole entry, looked up): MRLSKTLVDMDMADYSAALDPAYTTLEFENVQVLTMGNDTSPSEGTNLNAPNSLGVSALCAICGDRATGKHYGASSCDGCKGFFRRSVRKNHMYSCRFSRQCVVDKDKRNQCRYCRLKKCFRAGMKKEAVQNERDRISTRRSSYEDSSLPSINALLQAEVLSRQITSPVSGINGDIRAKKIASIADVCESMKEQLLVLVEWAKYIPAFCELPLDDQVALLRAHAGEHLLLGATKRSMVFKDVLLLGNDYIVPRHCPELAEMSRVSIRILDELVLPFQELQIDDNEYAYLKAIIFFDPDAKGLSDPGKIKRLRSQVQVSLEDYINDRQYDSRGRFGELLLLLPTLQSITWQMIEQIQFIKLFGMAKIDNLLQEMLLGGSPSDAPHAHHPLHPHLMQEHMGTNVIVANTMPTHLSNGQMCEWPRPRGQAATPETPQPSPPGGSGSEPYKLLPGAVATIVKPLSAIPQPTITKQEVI
Transcriptional activator Myb (Homo sapiens), sequence (P10242 whole entry, looked up): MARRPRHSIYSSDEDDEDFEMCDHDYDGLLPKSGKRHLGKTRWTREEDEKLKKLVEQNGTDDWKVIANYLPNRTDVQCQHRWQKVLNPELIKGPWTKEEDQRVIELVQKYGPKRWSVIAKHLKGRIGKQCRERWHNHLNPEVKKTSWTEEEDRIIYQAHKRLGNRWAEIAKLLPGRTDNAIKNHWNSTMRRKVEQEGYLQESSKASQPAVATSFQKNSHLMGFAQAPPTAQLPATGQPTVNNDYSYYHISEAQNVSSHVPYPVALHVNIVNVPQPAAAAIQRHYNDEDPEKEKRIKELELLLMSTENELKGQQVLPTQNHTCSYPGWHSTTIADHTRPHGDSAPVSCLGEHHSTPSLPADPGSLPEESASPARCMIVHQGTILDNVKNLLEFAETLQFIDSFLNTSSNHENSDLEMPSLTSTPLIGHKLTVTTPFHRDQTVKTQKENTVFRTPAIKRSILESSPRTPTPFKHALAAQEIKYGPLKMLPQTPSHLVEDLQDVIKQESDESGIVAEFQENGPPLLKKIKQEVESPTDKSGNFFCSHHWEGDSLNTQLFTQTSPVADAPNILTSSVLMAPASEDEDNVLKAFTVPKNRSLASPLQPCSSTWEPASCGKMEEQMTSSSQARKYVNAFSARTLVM
Nuclear receptor subfamily 4 group A member 2 (Homo sapiens), sequence (P43354 whole entry, looked up, the tested form may be a part): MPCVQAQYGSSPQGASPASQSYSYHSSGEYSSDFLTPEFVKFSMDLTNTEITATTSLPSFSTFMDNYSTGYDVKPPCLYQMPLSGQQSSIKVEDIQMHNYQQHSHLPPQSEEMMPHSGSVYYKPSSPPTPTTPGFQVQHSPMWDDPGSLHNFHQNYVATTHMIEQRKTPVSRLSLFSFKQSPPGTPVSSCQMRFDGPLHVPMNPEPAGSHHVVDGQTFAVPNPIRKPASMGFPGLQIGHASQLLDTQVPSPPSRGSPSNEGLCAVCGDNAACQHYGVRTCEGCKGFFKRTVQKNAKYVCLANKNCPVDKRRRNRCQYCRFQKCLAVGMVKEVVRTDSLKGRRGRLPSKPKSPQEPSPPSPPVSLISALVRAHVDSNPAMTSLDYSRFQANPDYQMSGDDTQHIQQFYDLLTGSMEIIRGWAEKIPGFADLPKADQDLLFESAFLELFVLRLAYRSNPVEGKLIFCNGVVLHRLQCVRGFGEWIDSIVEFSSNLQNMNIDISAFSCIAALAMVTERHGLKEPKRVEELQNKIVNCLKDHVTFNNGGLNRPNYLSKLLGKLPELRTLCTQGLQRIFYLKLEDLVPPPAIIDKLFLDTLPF
Estrogen-related receptor gamma (Homo sapiens), sequence (P62508 whole entry, looked up, the tested form may be a part): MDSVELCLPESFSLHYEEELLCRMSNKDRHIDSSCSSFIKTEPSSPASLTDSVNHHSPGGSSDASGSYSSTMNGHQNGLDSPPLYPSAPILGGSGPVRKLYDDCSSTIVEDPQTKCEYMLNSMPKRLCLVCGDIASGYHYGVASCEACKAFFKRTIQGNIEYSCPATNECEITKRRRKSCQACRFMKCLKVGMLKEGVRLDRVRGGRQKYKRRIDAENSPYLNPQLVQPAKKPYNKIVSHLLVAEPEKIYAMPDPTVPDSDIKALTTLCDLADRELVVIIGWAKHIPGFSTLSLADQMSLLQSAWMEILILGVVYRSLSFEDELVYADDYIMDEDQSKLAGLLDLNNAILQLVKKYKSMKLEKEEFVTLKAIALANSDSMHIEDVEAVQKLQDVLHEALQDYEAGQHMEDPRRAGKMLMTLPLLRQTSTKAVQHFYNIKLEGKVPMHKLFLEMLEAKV

OCC(O)CO
not listed: [14] | [15] | [16] | [17] | [18] | [19] | [20]
inactive: all other assays above

O=C(N[C@H]1CN2CCC1CC2)c1cc2ccoc2cn1
not listed: [1] | [3] | [6] | [12] | [20]
inactive: all other assays above

Nn1cnnc1
not listed: [1] | [3] | [5] | [6] | [12] | [15]
inactive: all other assays above

O=S(=O)(O)C(F)(F)C(F)(F)C(F)(F)C(F)(F)F
not listed: [3] | [12]
inactive: all other assays above

CCC(C)(CC)c1cc(NC(=O)c2c(OC)cccc2OC)on1
active: [12] 0.289 µM | [20] 1.64 µM
not listed: [2] | [3] | [4] | [13] | [14] | [16]
inactive: all other assays above

CCC(C)c1cc([N+](=O)[O-])cc([N+](=O)[O-])c1O (stereo not drawn)
active: [12] 14.1 µM | [20] 16.4 µM | [18] 9.09 µM | [19] 8.86 µM
not listed: [5] | [6]
inactive: all other assays above

Cc1cc(O)ccc1Cl
active: [14] 24.3 µM
not listed: [4] | [5] | [6] | [12]
inactive: all other assays above

O=NN(c1ccccc1)c1ccccc1
inactive: [3] | [16] | [7] | [8] | [9] | [10] | [20] | [13] | [17] | [18] | [19]

O=C(NC(=O)c1cc(F)c(F)cc1Cl)Nc1cc(F)ccc1N1CCC(C(=O)O)CC1
active: [12] 16.5 µM
not listed: [1] | [3] | [5] | [11] | [14] | [16] | [20]
inactive: all other assays above

ClC1=C(Cl)[C@]2(Cl)[C@@H]3[C@@H](Cl)[C@H]4O[C@H]4[C@@H]3C1(Cl)C2(Cl)Cl
inactive: [2] | [4] | [16] | [7] | [10] | [11] | [17] | [18] | [19]
active: [8] 150 µM | [9] 65.1 µM | [12] 28.4 µM | [13] 100 µM

Nc1ccc(-c2ccc(N)cc2)cc1
active: [17] 3.97 µM
not listed: [1] | [3] | [4] | [6] | [11] | [12] | [14]
inactive: all other assays above

CC(C)C(=O)OCC(C)(C)C(OC(=O)C(C)C)C(C)C (stereo not drawn)
not listed: [1] | [2] | [3] | [5] | [15] | [16]
inactive: all other assays above

CCCCCCOC(=O)c1ccccc1C(=O)OCCCCCC
active: [12] 16.2 µM
not listed: [1] | [3] | [4] | [5] | [14] | [15]
inactive: all other assays above

C1CC2OC2CC1C1CO1 (stereo not drawn)
not listed: [1] | [2] | [4] | [6] | [12] | [14] | [15] | [16]
inactive: all other assays above

O=C(NC(=O)c1c(F)cccc1F)Nc1cc(Cl)c(OC(F)(F)C(F)F)c(Cl)c1
active: [17] 1.03 µM
not listed: [1] | [2] | [3] | [4] | [5] | [6] | [15] | [20]
inactive: all other assays above

CO/C=C(/C(=O)OC)c1ccccc1COc1cccc(C(F)(F)F)n1
inactive: [3] | [5] | [7] | [8] | [9] | [10] | [11] | [13]
active: [6] 29.3 µM | [20] 11.5 µM | [17] 10.4 µM | [18] 36.9 µM | [19] 20 µM
